Data from PubChem BioAssay (Tox21).
Where “and” joins values, the source holds several entries; their conditions need not be identical. Equal values may be shown once. Results filed as inconclusive are left out. Calls of active or inactive are those of the source. Unless noted, the call rests on the fitted dose curve; in most records, active means well fitted curve in the direction sought with a large enough effect in the repeat runs; inconclusive means weak or mixed curves; inactive means no such curve, though single readings can be large; an effect the other way counts as inactive or inconclusive.

What was measured:
[1] = qHTS assay for small molecules that induce genotoxicity in human embryonic kidney cells expressing luciferase-tagged ATAD5 - cell viability (AID 651634; calls by dose curve; further: nearly all actives have a fitted effect of over 25% in size)
In short: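 15.5 hr compound or vehicle exposure of HEK293T cells expressing luciferase-tagged ATAD5 at 37C; live-cell protease activity is read by fluorescence after 30 min of CellTiter-Fluor.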

[2] = qHTS assay for small molecule disruptors of the mitochondrial membrane potential - cell viability (AID 720634; calls by dose curve;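 further: human HepG2 liver cancer cells; series mostly up to about 83 µM; nearly all actives have a fitted effect of over 20% in size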)
In short: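 In this qHTS format, HepG2 cells plated overnight were pinned with compound, incubated 1 hr, and assayed for ATP luminescence with CellTiter-Glo after m-MPI dye addition.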

[3] = qHTS assay to test for compound auto fluorescence at 535 nm (green) in HepG2 cells (AID 720675)
[4] = qHTS assay to test for compound auto fluorescence at 535 nm (green) in HEK293 cells (AID 720680)
[5] = qHTS assay to test for compound auto fluorescence at 460 nm (blue) in HEK293 cell free culture (AID 720681)
In short: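 Compounds were added to cell-free DMEM with 10% FBS and fluorescence read directly. The blue channel used 405 nm excitation and 460 nm emission, with triamterene as the reference fluorophore.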

[6] = qHTS assay to test for compound auto fluorescence at 535 nm (green) in HEK293 cell free culture (AID 720682)
In short: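 Green-label autofluorescence (485 nm excitation, 535 nm emission) measured on compound added to cell-free culture medium (DMEM, 10% FBS). Output is expressed relative to fluorescein.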

[7] = qHTS assay to test for compound auto fluorescence at 590 nm (red) in HEK293 cell free culture (AID 720683)
In short: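 Cell-free wells of DMEM with 10% FBS received compound, and intrinsic fluorescence was read at excitation/emission 540/590 nm. Values expressed as equivalence to Rose Bengal sodium.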

[8] = qHTS assay to test for compound auto fluorescence at 590 nm (red) in HepG2 cell free culture (AID 720684)
In short: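 Auto fluorescence equivalency versus Rose Bengal sodium, red channel Ex/Em 540/590 nm; compounds in cell-free MEM/10% FBS; DMSO vehicle control.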

[9] = qHTS assay to test for compound auto fluorescence at 460 nm (blue) in HepG2 cell free culture (AID 720685)
In short: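 Cell-free plates of MEM plus 10% FBS received 23 nL compound or DMSO vehicle; blue-channel (405/460 nm) intensity scored against triamterene as reference fluorophore.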

[10] = qHTS assay to identify small molecule antagonists of the androgen receptor (AR) signaling pathway using the MDA cell line - cell viability counter screen (AID 743041; further: nearly all actives have a fitted effect of over 45% in size)
In short: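 Compound exposure lasted 16 h at 37C in MDA-kb2 AR-luc cells stimulated with R1881. Protease-based CellTiter-Fluor reagent was applied for the final 30 min and fluorescence measured.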

[11] = tested on: thyroid hormone receptor (rat, GH3 cells); experiment: qHTS assay to identify small molecule agonists of the thyroid receptor (TR) signaling pathway (AID 743066; calls by dose curve)
[12] = qHTS assay to identify small molecule antagonists of the estrogen receptor alpha (ER-alpha) signaling pathway - cell viability counter screen (AID 743074; calls by dose curve;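 further: HEK293 cells carrying ER-alpha-UAS-bla reporter stimulated with 17beta-estradiol; nearly all actives have a fitted effect of over 45% in size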)
[13] = qHTS assay to identify small molecule antagonists of the estrogen receptor alpha (ER-alpha) signaling pathway using the BG1 cell line - cell viability counter screen (AID 743081);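 further: compound given together with 17beta-estradiol as the ER stimulus; series mostly up to about 70 µM; nearly all actives have a fitted effect of over 45% in size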
Aromatase (Homo sapiens) = Aromatase (Homo sapiens) (UniProt P11511); experiment: qHTS assay to identify aromatase inhibitors (AID 743083); further: series mostly up to about 70 µM; nearly all actives have a fitted effect of over 55% in size
[14] = qHTS assay to identify aromatase inhibitors - cell viability counter screen (AID 743084);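 further: cells stimulated with testosterone during compound exposure; nearly all actives have a fitted effect of over 55% in size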
[15] = molecular target: Aryl hydrocarbon receptor (Homo sapiens) (UniProt P35869); experiment: qHTS assay to identify small molecule that activate the aryl hydrocarbon receptor (AhR) signaling pathway (AID 743085);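 further: HG2L7.5c1 human HepG2 liver cells with stably integrated DRE-driven firefly reporter; series mostly up to about 70 µM; nearly all actives have a fitted effect of over 15% in size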
In short: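 HepG2 cells stably carrying a 20-DRE firefly luciferase reporter (HG2L7.5c1) treated with compound for 24 hr at 37C. Luciferase read by ONE-Glo luminescence, with CellTiter-Fluor viability read first.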

[16] = qHTS assay to identify small molecule that activate the aryl hydrocarbon receptor (AhR) signaling pathway - cell viability counter screen (AID 743086);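 further: HepG2 liver cells carrying the AhR DRE luciferase reporter; series mostly up to about 70 µM; nearly all actives have a fitted effect of over 45% in size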
In short: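 HepG2-AhR-luc (HG2L7.5c1) cells, 4000/well, treated 24 h at 37 C with compound; viability measured as CellTiter-Fluor fluorescence after 30 min in the same wells as the luciferase read.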

[17] = qHTS assay to identify small molecule phospholipidosis (PLD) inducers (AID 1259344; active means well fitted curve in the direction sought with a large enough effect; an effect the other way counts as inactive or inconclusive)
In short: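 Image-based: LipidTOX Red pit count/intensity per well and per cell; HepG2, 24 h compound at 37 C, PFA fixation, Hoechst counterstain.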

[18] = molecular target: Nuclear receptor subfamily 1 group I member 2 (Rattus norvegicus) (UniProt Q9R1A7); experiment: Rat pregnane X receptor (rPXR) activation by small molecules, qHTS assay (AID 1346983); settings: rPXR luciferase reporter cells, One-Glo luminescence, 24 h; max activation: stronger effect = higher value; further: nearly all actives have a fitted effect of over 20% in size
In short: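 Cell-based rPXR activation assay: rPXR cells, 2,000 per well, rested 5hr at 37 C, then exposed to compounds in DMSO for 24 hr at 37 C. Luciferase activity read by One-Glo luminescence after 30 min at room temperature.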

[19] = qHTS assay to test for compound auto fluorescence at 535 nm (green) in HepG2 cell free culture (AID 720686)
On the % scale 0 is the no-effect control and ±100 the full control effect.

Nuclear receptor subfamily 1 group I member 2 (Rattus norvegicus), sequence (Q9R1A7 whole entry, looked up): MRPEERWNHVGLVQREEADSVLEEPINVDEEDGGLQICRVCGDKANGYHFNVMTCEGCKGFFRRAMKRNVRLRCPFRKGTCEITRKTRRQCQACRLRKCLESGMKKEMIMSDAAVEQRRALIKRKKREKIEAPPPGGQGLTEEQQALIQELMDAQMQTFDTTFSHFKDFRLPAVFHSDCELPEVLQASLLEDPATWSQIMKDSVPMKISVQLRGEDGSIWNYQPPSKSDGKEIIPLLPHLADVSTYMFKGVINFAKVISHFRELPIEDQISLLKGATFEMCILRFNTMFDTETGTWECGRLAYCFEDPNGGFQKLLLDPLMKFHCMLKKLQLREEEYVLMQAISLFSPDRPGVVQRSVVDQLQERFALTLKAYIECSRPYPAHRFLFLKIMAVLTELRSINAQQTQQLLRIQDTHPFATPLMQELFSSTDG
Aryl hydrocarbon receptor (Homo sapiens), sequence (P35869 whole entry, looked up): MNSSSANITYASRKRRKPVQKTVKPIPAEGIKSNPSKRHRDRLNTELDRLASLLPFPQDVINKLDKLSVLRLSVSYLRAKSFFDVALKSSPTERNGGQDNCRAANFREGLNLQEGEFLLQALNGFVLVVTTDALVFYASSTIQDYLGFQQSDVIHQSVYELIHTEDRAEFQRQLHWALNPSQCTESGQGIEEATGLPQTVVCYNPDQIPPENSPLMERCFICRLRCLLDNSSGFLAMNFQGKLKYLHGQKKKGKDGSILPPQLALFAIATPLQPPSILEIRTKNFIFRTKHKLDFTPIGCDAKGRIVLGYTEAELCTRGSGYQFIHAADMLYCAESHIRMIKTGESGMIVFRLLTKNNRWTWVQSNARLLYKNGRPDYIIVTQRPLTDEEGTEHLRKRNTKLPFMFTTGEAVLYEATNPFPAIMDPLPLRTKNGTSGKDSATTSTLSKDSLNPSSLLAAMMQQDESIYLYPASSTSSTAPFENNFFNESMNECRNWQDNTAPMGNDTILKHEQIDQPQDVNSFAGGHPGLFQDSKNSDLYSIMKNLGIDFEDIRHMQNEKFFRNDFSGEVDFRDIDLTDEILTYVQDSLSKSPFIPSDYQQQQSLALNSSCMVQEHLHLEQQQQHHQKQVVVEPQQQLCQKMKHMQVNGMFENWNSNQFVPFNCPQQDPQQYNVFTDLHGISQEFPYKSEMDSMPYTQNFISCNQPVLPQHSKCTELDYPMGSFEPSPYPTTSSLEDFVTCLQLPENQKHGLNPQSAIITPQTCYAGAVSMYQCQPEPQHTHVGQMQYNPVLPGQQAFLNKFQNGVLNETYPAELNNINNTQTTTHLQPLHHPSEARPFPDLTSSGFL
Aromatase (Homo sapiens), sequence (P11511 whole entry, looked up): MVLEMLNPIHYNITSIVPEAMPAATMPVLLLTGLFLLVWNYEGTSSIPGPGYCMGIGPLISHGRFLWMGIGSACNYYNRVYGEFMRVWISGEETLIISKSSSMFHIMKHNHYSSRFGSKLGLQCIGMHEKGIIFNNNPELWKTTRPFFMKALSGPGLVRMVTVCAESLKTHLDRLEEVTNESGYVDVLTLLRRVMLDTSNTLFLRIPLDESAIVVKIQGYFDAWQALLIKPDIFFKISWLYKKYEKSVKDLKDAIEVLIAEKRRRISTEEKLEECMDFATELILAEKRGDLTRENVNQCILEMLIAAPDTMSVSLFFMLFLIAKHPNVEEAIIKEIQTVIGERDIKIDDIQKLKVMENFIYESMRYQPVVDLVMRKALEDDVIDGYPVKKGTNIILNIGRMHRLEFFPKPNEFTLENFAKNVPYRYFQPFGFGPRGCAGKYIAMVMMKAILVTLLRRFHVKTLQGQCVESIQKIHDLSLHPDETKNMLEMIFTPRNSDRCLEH

CCN1C[C@]2(COC)[C@H](O)C[C@H](OC)[C@@]34[C@@H]5C[C@@]6(O)[C@H](OC(=O)c7ccccc7)[C@@H]5[C@@](OC(C)=O)([C@@H]([C@H](OC)[C@H]23)[C@@H]14)[C@@H](O)[C@@H]6OC
inactive: Potency [1] | Potency [2] | Potency [3] | Potency [4] | Potency [5] | Potency [6] | outcome [7] | outcome [8] | Potency [9] | Potency [10] | Potency [11] | Potency [12] | Potency [13] | Potency (Aromatase (Homo sapiens)) | Potency [14] | Potency [15] | Potency [16] | Potency [17] | max activation [18] -1.75%

Cc1nnc2n1-c1ccc(Cl)cc1C(c1ccccc1Cl)=NC2
inactive: Potency [2] | Potency [3] | Potency [4] | Potency [5] | Potency [6] | outcome [7] | outcome [8] | Potency [9] | Potency [19] | Potency [10] | Potency [11] | Potency [12] | Potency [13] | Potency (Aromatase (Homo sapiens)) | Potency [14] | Potency [16] | Potency [17] | max activation [18] 3.04%

CN1[C@H]2CC[C@@H]1[C@@H](C(=O)O)[C@@H](OC(=O)c1ccccc1)C2
inactive: Potency [1] | Potency [2] | Potency [3] | Potency [4] | Potency [5] | Potency [6] | outcome [7] | outcome [8] | Potency [9] | Potency [19] | Potency [10] | Potency [11] | Potency [12] | Potency [13] | Potency (Aromatase (Homo sapiens)) | Potency [14] | Potency [15] | Potency [16] | Potency [17] | max activation [18] -2.75%

C=C[C@H]1CN2CC[C@H]1C[C@@H]2[C@@H](O)c1ccnc2ccccc12
inactive: Potency [1] | Potency [2] | Potency [3] | Potency [4] | Potency [5] | Potency [6] | outcome [7] | outcome [8] | Potency [9] | Potency [19] | Potency [10] | Potency [11] | Potency [12] | Potency [13] | Potency (Aromatase (Homo sapiens)) | Potency [14] | Potency [15] | Potency [16] | Potency [17] | max activation [18] -2.95%

NC1=NC(=O)N2CC12 (stereo not drawn)
inactive: Potency [1] | Potency [2] | Potency [3] | Potency [4] | Potency [5] | Potency [6] | outcome [7] | outcome [8] | Potency [9] | Potency [10] | Potency [11] | Potency [12] | Potency [13] | Potency (Aromatase (Homo sapiens)) | Potency [14] | Potency [15] | Potency [16] | Potency [17] | max activation [18] -1.23%

S=C(S)N1CCNCC1
inactive: Potency [1] | Potency [2] | Potency [3] | Potency [4] | Potency [5] | Potency [6] | outcome [7] | outcome [8] | Potency [9] | Potency [19] | Potency [10] | Potency [11] | Potency [12] | Potency [13] | Potency (Aromatase (Homo sapiens)) | Potency [14] | Potency [15] | Potency [16] | Potency [17] | max activation [18] -2.4%

CCNC(C)Cc1cccc(C(F)(F)F)c1 (stereo not drawn)
inactive: Potency [1] | Potency [2] | Potency [3] | Potency [4] | Potency [5] | Potency [6] | outcome [7] | outcome [8] | Potency [9] | Potency [19] | Potency [10] | Potency [11] | Potency [12] | Potency [13] | Potency (Aromatase (Homo sapiens)) | Potency [14] | Potency [15] | Potency [16] | Potency [17] | max activation [18] -1.05%

O=C1CCO1
inactive: Potency [1] | Potency [2] | Potency [3] | Potency [4] | Potency [5] | Potency [6] | outcome [7] | outcome [8] | Potency [9] | Potency [19] | Potency [10] | Potency [11] | Potency [13] | Potency (Aromatase (Homo sapiens)) | Potency [14] | Potency [15] | Potency [16] | Potency [17] | max activation [18] -0.633%

CNC(C)C(O)c1ccc(O)cc1 (stereo not drawn)
inactive: Potency [1] | Potency [2] | Potency [3] | Potency [4] | Potency [5] | Potency [6] | outcome [7] | outcome [8] | Potency [9] | Potency [19] | Potency [10] | Potency [11] | Potency [12] | Potency [13] | Potency (Aromatase (Homo sapiens)) | Potency [14] | Potency [15] | Potency [16] | Potency [17] | max activation [18] -2.76% and -1.51%

CC(C)C[C@H](CN)CC(=O)O
inactive: Potency [1] | Potency [2] | Potency [3] | Potency [4] | Potency [5] | Potency [6] | outcome [7] | outcome [8] | Potency [9] | Potency [19] | Potency [10] | Potency [12] | Potency [13] | Potency (Aromatase (Homo sapiens)) | Potency [14] | Potency [15] | Potency [16] | Potency [17] | max activation [18] -2.72%

C[N+]1(C)CCCCC1COC(=O)C(O)(c1ccccc1)c1ccccc1 (stereo not drawn)
inactive: Potency [1] | Potency [2] | Potency [3] | Potency [4] | Potency [5] | Potency [6] | outcome [7] | outcome [8] | Potency [9] | Potency [19] | Potency [10] | Potency [12] | Potency [13] | Potency (Aromatase (Homo sapiens)) | Potency [14] | Potency [15] | Potency [16] | Potency [17] | max activation [18] 2.59%
